Holding throughout (assay): DAPPL (digital affinity profiling via proximity ligation, sequencing); 10 mM Tris-HCl pH 7.5, 50 mM NaCl, 1 mM DTT, 4% glycerol, room temperature, 30 min; GST-TFs on glutathione beads, 16-mer random dsDNA library, 0.1% formaldehyde crosslink after washing; high values mean tight binding
Assay [1] concerns the target T1, FEV (Homo sapiens, UniProt Q99581 1-238).
T1 sequence: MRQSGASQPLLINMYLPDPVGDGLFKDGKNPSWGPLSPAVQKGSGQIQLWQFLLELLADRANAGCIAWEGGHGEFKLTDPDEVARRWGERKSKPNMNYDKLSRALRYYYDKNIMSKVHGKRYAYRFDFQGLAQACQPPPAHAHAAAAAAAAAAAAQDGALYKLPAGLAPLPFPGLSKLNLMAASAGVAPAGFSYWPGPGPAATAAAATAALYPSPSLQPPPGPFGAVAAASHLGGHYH
The settings on record: protein: recombinant; tags: N-terminal GST; dsDNA, one strand shown. The method, boiled down: (§1)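 Each value of binding signal is a hexamer's read frequency for a factor divided by the same hexamer's frequency in the tag-only sample. Barcoded, bead-captured GST fusions of human transcription factors made in yeast were pooled with that sample and incubated with 200 nmole of a random double-stranded 16-mer DNA library in Tris/NaCl/DTT/glycerol buffer at room temperature for 30 min. Washing, 0.1% formaldehyde crosslinking, proximity ligation, PCR and Illumina NextSeq500 sequencing followed.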

Assay [2] addresses ETV5 (Homo sapiens, UniProt P41161 1-510). The following applies: protein: recombinant; tags: N-terminal GST; dsDNA, one strand shown. The method, boiled down: as §1
Assay [3] concerns the target HSF1 (Homo sapiens, UniProt Q00613 1-529). The following applies: protein: recombinant; tags: N-terminal GST; chain copies: 3; dsDNA, one strand shown. Put shortly: as §1
The target in assay [4] is T2, SPIC (Homo sapiens, UniProt Q8N5J4 1-248).
T2 sequence: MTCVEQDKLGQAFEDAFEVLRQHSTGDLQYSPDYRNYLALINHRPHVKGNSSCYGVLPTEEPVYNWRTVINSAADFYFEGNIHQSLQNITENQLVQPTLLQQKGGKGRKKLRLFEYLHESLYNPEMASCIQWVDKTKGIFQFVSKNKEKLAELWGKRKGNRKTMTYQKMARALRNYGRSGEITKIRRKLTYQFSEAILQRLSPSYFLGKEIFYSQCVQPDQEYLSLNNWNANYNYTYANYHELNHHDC
The following applies: protein: recombinant; tags: N-terminal GST; dsDNA, one strand shown. The method, boiled down: as §1

Assay [5] has as its target ELF4 (Homo sapiens, UniProt Q99607 1-663). The settings on record: protein: recombinant; tags: N-terminal GST; dsDNA, one strand shown. Put shortly: as §1
The target of assay [6] is T3, ELK4 (Homo sapiens, UniProt P28324-2 1-405).
T3 sequence: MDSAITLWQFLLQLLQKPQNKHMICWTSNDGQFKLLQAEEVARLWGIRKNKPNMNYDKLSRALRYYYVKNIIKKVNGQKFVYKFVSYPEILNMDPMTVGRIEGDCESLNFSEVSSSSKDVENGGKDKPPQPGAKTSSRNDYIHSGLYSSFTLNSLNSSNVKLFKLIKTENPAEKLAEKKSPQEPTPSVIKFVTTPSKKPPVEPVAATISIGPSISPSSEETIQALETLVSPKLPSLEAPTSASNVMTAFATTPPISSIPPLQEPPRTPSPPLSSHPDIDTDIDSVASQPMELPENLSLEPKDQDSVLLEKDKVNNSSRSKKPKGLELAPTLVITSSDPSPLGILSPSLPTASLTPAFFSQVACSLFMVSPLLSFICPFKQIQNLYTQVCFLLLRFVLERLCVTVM
The following applies: protein: recombinant; tags: N-terminal GST; dsDNA, one strand shown. Put shortly: as §1

Assay [7] deals with T4, ETV2 (Homo sapiens, UniProt O00321 1-342).
T4 sequence: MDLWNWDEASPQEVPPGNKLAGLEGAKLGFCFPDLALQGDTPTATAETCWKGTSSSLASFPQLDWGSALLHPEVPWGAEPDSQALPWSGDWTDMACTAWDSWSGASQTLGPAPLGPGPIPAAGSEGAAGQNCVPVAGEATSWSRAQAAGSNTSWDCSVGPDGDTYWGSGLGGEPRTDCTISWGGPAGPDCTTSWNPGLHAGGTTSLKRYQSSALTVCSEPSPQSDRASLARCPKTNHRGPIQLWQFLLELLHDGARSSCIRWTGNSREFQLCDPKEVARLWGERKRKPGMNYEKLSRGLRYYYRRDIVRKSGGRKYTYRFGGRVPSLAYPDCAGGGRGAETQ
The following applies: protein: recombinant; tags: N-terminal GST; dsDNA, one strand shown. The method, boiled down:
as §1

In assay [8] the target is T5, ELF3 (Homo sapiens, UniProt P78545 1-371).
T5 sequence: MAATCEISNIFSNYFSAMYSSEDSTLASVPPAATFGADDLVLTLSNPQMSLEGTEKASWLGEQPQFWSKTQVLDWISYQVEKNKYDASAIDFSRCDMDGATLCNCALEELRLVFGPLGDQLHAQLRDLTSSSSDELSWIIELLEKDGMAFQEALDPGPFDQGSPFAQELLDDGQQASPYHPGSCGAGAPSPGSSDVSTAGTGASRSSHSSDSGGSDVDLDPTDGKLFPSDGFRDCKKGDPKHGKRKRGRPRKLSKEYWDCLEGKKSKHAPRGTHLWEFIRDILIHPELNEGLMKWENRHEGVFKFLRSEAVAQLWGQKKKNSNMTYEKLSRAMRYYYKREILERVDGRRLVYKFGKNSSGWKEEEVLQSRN
The following applies: protein: recombinant; tags: N-terminal GST; dsDNA, one strand shown. The method, boiled down: as §1

In assay [9] the target is CRX (Homo sapiens, UniProt O43186 1-299). The settings on record: protein: recombinant; tags: N-terminal GST; dsDNA, one strand shown. Put shortly:
as §1

For assay [10], the target named is ETV1 (Homo sapiens, UniProt P50549 1-477). The following applies: protein: recombinant; tags: N-terminal GST; dsDNA, one strand shown. Put shortly: as §1
Assay [11] addresses T6, ERF (Homo sapiens, UniProt P50548 1-548).
T6 sequence: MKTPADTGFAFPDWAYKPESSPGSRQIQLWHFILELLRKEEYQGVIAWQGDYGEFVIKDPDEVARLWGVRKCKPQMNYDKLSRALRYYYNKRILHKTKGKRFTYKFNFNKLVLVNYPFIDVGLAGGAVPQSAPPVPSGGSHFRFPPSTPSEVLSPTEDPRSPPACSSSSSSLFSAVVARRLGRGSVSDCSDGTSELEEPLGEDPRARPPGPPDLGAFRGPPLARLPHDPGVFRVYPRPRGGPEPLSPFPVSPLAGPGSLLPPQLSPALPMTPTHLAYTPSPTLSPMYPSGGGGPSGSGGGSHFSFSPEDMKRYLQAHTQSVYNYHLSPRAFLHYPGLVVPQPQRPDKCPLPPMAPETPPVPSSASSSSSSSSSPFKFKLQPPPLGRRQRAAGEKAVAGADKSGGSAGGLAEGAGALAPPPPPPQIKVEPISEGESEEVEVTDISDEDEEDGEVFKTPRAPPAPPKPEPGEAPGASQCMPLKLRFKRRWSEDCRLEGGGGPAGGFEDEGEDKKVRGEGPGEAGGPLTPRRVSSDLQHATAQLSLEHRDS
The following applies: protein: recombinant; tags: N-terminal GST; dsDNA, one strand shown. The method, boiled down:
as §1

In assay [12] the target is T7, ETV3L (Homo sapiens, UniProt Q6ZN32 1-361).
T7 sequence: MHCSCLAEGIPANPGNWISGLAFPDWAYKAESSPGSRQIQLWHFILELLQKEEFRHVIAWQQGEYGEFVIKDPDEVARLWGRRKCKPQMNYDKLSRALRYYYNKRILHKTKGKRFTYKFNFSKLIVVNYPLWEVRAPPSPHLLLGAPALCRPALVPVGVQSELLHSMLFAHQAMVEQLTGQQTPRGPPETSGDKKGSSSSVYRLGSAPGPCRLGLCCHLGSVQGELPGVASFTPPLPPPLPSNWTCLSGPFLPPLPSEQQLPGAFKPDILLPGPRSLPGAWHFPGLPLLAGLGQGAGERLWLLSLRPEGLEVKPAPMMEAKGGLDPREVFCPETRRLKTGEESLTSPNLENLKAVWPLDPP
The following applies: protein: recombinant; tags: N-terminal GST; dsDNA, one strand shown. The method, boiled down: as §1

The target in assay [13] is T8, ETS2 (Homo sapiens, UniProt P15036 1-469).
T8 sequence: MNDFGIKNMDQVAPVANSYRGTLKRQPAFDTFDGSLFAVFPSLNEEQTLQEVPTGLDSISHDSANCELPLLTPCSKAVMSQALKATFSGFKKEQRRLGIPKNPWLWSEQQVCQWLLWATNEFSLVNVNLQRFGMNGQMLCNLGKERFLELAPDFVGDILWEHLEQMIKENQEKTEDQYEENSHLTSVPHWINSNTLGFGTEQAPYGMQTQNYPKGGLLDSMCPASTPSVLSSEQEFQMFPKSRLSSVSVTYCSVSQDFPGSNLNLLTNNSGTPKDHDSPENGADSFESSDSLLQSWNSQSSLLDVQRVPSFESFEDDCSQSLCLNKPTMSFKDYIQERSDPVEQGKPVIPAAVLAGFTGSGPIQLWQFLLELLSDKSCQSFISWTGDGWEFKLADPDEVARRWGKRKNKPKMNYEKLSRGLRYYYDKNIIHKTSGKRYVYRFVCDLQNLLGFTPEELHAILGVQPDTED
The settings on record: protein: recombinant; tags: N-terminal GST; dsDNA, one strand shown. The method, boiled down: as §1

The target of assay [14] is T9, SPDEF (Homo sapiens, UniProt O95238 1-335).
T9 sequence: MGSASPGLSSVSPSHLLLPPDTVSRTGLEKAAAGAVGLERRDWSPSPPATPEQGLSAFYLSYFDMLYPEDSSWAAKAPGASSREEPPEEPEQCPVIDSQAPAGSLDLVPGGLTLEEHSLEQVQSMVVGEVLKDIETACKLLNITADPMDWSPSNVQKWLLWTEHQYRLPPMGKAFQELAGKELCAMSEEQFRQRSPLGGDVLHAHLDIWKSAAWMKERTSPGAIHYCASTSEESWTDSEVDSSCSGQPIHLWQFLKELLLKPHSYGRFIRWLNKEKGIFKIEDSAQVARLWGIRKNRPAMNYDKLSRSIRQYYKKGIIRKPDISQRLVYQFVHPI
The settings on record: protein: recombinant; tags: N-terminal GST; dsDNA, one strand shown. Put shortly: as §1

Assay [15] addresses T10, ETV7 (Homo sapiens, UniProt Q9Y603 1-341).
T10 sequence: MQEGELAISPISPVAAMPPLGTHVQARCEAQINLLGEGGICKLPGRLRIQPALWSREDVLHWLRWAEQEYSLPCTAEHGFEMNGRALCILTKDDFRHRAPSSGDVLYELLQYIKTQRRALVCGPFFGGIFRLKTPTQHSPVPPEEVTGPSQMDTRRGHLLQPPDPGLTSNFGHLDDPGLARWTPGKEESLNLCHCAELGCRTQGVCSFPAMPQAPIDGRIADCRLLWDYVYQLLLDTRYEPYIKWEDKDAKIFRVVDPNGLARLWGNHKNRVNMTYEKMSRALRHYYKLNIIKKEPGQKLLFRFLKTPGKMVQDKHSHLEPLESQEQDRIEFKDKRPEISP
The settings on record: protein: recombinant; tags: N-terminal GST; dsDNA, one strand shown. Put shortly:
as §1

Assay [16] deals with T11, ELF5 (Homo sapiens, UniProt Q9UKW6-2 1-255).
T11 sequence: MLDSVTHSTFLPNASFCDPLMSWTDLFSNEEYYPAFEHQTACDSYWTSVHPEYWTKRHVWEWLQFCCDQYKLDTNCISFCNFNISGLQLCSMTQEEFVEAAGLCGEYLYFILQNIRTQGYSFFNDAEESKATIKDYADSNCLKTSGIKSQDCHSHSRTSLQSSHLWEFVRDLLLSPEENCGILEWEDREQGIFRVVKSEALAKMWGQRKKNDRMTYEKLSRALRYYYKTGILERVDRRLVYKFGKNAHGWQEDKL
The following applies: protein: recombinant; tags: N-terminal GST; dsDNA, one strand shown. The method, boiled down:
as §1

Assay [17] concerns the target T12, ETV3 (Homo sapiens, UniProt P41162-2 1-143).
T12 sequence: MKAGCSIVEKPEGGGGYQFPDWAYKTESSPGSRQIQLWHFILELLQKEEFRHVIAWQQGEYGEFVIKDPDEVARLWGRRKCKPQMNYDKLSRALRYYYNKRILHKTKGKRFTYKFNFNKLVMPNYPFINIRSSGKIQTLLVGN
The settings on record: protein: recombinant; tags: N-terminal GST; dsDNA, one strand shown. The method, boiled down: as §1

Assay [18] has as its target ETV6 (Homo sapiens, UniProt P41212 1-452). The settings on record: protein: recombinant; tags: N-terminal GST; dsDNA, one strand shown. The method, boiled down:
as §1

Chain of CRX (O43186 whole entry): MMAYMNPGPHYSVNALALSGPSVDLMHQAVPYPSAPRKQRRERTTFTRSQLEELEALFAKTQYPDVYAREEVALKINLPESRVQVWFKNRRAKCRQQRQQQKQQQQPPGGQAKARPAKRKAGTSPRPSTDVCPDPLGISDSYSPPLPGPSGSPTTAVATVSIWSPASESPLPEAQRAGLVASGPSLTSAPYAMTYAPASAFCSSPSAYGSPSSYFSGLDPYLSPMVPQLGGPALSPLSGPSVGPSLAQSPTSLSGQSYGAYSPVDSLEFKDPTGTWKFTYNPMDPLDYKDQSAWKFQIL
Chain of HSF1 (Q00613 whole entry): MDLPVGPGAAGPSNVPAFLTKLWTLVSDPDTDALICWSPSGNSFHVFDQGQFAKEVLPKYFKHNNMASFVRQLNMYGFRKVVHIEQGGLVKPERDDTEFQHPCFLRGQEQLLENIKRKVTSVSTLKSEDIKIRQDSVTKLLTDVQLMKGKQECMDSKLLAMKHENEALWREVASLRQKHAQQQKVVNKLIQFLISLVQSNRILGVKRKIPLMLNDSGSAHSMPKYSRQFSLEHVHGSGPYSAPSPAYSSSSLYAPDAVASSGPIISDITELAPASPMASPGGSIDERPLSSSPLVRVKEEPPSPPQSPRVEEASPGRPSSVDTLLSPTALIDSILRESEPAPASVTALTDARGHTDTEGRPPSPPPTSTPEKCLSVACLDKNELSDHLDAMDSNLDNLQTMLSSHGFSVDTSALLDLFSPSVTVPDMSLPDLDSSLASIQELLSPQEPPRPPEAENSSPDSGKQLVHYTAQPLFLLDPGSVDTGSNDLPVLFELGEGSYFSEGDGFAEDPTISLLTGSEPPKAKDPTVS
Chain of ETV5 (P41161 whole entry): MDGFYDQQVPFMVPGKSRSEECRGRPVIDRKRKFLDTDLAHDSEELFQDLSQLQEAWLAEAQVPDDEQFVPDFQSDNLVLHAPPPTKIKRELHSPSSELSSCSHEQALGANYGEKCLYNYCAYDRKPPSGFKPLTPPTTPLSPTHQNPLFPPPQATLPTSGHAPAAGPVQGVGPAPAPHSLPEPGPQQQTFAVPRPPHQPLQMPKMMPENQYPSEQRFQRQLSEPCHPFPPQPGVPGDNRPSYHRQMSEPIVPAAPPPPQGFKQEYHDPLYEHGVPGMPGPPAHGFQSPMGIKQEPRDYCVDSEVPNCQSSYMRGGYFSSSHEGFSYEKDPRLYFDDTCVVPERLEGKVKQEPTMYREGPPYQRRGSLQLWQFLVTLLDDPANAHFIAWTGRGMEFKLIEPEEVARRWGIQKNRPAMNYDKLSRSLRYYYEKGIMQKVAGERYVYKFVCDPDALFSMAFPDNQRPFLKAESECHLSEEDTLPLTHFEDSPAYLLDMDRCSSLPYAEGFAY
Chain of ETV1 (P50549 whole entry): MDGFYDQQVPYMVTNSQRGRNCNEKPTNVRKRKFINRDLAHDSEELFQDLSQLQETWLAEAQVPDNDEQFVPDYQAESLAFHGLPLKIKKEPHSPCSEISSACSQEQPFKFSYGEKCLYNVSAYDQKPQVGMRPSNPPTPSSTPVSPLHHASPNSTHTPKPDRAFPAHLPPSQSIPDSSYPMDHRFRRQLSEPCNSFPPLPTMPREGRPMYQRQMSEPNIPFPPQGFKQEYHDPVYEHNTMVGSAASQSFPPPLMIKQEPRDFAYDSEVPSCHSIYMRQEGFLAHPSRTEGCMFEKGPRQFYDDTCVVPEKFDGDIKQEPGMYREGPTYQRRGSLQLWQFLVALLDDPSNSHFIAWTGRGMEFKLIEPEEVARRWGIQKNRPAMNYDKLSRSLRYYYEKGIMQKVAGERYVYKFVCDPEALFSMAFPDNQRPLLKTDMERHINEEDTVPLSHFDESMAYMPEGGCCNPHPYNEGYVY
Chain of ETV6 (P41212 whole entry): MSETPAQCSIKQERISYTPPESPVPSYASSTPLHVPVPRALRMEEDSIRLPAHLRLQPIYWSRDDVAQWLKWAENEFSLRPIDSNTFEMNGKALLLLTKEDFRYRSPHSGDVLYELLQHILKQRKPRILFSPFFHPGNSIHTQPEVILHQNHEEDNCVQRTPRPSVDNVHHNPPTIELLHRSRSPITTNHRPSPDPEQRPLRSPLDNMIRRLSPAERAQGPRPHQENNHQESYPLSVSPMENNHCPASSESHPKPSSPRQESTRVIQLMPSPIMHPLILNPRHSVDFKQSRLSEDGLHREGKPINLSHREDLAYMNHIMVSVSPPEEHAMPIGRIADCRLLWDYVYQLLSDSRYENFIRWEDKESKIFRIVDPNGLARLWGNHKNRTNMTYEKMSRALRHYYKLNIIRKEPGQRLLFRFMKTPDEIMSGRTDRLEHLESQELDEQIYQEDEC
Chain of ELF4 (Q99607 whole entry): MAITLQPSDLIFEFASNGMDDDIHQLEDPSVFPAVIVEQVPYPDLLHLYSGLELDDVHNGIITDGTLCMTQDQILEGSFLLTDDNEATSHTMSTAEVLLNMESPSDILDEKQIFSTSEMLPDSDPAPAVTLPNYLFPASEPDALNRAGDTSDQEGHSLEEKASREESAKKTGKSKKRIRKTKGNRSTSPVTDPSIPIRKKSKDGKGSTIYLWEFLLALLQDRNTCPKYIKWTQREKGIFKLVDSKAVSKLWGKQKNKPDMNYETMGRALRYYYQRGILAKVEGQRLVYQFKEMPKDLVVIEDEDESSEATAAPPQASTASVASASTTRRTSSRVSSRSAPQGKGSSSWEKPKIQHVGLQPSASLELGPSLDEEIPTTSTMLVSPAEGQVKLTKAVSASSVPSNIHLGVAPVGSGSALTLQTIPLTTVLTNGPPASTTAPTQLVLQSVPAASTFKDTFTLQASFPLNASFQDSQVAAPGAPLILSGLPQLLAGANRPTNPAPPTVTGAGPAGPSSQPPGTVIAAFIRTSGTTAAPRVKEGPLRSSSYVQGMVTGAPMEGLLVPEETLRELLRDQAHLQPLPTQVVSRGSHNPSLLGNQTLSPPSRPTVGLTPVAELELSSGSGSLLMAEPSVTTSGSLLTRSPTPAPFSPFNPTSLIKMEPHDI

Turning to ACGCTT, the binding signal is 1.4 fold enrichment (6-mer frequency, TF over GST control) in assay [1]; 1.41 fold enrichment (6-mer frequency, TF over GST control) in assay [2]; 1.22 fold enrichment (6-mer frequency, TF over GST control) in [3]; 1.32 fold enrichment (6-mer frequency, TF over GST control) in assay [4]; 1.43 fold enrichment (6-mer frequency, TF over GST control) in [5]; 1.23 fold enrichment (6-mer frequency, TF over GST control) in assay [6]. The binding signal in assay [7] was 1.28 fold enrichment (6-mer frequency, TF over GST control); in assay [8] it was 1.55 fold enrichment (6-mer frequency, TF over GST control); in assay [9] it was 1.36 fold enrichment (6-mer frequency, TF over GST control); in assay [10], 1.39 fold enrichment (6-mer frequency, TF over GST control); in [11], 1.5 fold enrichment (6-mer frequency, TF over GST control); in assay [12], 1.35 fold enrichment (6-mer frequency, TF over GST control). Further, the binding signal was 1.42 fold enrichment (6-mer frequency, TF over GST control) in assay [13]; 1.39 fold enrichment (6-mer frequency, TF over GST control) in assay [14]; 1.52 fold enrichment (6-mer frequency, TF over GST control) in assay [15]; 1.22 fold enrichment (6-mer frequency, TF over GST control) in assay [16]; 1.4 fold enrichment (6-mer frequency, TF over GST control) in [17]; 1.45 fold enrichment (6-mer frequency, TF over GST control) in assay [18].

The values are drawn from publication PMC7862700, “An all-to-all approach to the identification of sequence-specific readers for epigenetic DNA modifications on cytosine”.
